Source: PubChem BioAssay (National Center for Advancing Translational Sciences (NCATS))
Giardia kill: Small Molecules that selectively kill Giardia lamblia: qHTS; Giardia lamblia trophozoite viability; AID 540267, 2011; 340,000 tested, 0.15% active; activity change, % at 7.66 µM, hits read low; in the data active means activity change below about -80%; inconclusive means between about -30% and that limit;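 further: parasites exposed to compound for two days anaerobically before the ATP read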
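Viability, read as ATP luminescence: trophozoites at 100 cells/well, compound added, 48 hrs anaerobic at 37 deg C, then 15-30 min room-temperature development before reading.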
DT40 TDP1 no CPT: qHTS for Inhibitors of human tyrosyl-DNA phosphodiesterase 1 (TDP1): qHTS in cells in absence of CPT. DT40 Tdp1-/- hTDP1 cells, no CPT, ATP luminescence, 48 h. Potency, µM (series often up to 46.2 µM), inactives show top-dose activity change, negative = growth inhibition, hits mostly inhibitors. 420,000 tested, 15% active; further: potency means the concentration at half of the fitted maximal effect; nearly all actives have a fitted effect of over 55% in size
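Chicken DT40 Tdp1-/- cells stably complemented with human TDP1 were seeded at 400 cells/well with DMSO in place of 20 nM camptothecin. After compound pinning, cells grew at least 48 hr at 37 °C; viability read by CellTiter-Glo luminescence.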
TDP1 block: qHTS Assay for Inhibitors of Tyrosyl-DNA Phosphodiesterase (TDP1) | 350,000 tested, 0.28% active | recombinant TDP1, AlphaScreen DNA substrate cleavage | Tyrosyl-DNA phosphodiesterase 1 (Homo sapiens), Q9NUW8 | Potency, µM (series often up to 130 µM), for the others: at the highest dose activity change, negative = inhibition, hits mostly inhibitors; further: potency means the concentration at half of the fitted maximal effect; nearly all actives have a fitted effect of over 40% in size
Target sequence (Q9NUW8 whole entry, looked up): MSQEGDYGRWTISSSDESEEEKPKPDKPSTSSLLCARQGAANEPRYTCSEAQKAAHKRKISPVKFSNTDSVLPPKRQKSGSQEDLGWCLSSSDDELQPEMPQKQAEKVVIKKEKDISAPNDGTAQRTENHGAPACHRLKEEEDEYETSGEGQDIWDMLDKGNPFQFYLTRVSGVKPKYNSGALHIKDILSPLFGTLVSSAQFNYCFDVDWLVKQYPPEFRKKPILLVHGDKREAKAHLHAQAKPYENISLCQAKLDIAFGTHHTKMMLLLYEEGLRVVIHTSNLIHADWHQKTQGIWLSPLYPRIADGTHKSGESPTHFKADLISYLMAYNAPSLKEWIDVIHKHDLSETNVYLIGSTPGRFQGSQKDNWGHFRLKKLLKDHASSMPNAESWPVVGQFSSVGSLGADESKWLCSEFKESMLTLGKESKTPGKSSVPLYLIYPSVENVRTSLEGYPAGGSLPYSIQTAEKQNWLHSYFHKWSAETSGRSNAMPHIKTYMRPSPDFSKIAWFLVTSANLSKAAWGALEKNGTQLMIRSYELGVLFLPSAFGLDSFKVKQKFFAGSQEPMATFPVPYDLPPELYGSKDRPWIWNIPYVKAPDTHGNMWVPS
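Tdp1 1 nM final; 15 min RT w/ cpd; substrate 15 nM, 5 min; beads 10 ug/ml, 10 min; AlphaScreen read. Neg ctrl: no enzyme.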
IL1B secr inh: qHTS for Inhibitors of Inflammasome Signaling: IL-1-beta AlphaLISA Primary Screen; activity change, % at 57.5 µM; 360,000 tested, 4.7% active; THP-1 LPS/ATP IL-1B secretion, AlphaLISA, 16 h; active compounds read low; in the data active means activity change below about -50%; inconclusive means mostly about -30% to -49%
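Secreted IL-1B measured by AlphaLISA bead assay after 16 h compound exposure of THP-1 cells; compounds (final up to 57.5 uM) added 1 h before LPS (250 ng/mL) and ATP (1.25 mM) stimulation; lower signal means less secretion.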
ELG1 DNA repair: qHTS screen for small molecules that inhibit ELG1-dependent DNA repair in human embryonic kidney (HEK293T) cells expressing luciferase-tagged ELG1; 330,000 tested, 2.3% active; Potency, µM (highest dose often 46.1 µM), for inactives: at the highest dose activity change, negative = inhibition, usual class: inhibitors; HEK293T ELG1-luciferase reporter, luminescence, 16 h; DNA damage induced by 5-fluorouridine; AID 504467, 2011; further: potency means the concentration at half of the fitted maximal effect; nearly all actives have a fitted effect of over 55% in size
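HEK293T cells expressing luciferase-tagged ELG1 (2,000/well) received 5-Fluorouridine plus compound or DMSO for 16 hr at 37 °C. Luciferase was read by ONE-Glo luminescence after 30 min at room temperature.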
DT40 TDP1 CPT: qHTS for Inhibitors of human tyrosyl-DNA phosphodiesterase 1 (TDP1): qHTS in cells in presence of CPT; chicken DT40 Tdp1-/-;hTDP1 cells + 20 nM CPT, ATP luminescence, 48 h; Potency, µM (top dose mostly 46.2 µM), for inactives: top-dose activity change, negative = growth inhibition, most hits filed as inhibitors; 420,000 tested, 12% active; further: potency means the concentration at half of the fitted maximal effect; nearly all actives have a fitted effect of over 55% in size
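Chicken DT40 Tdp1-/- cells stably complemented with human TDP1 were seeded at 400 cells/well in medium containing 20 nM camptothecin, exposed to pin-transferred compounds, and grown at 37 °C for at least 48 hr. Viability was read as ATP luminescence.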
* = called active by the depositor; ? = inconclusive; / = no result given; [ ] = remark or other dose. An excerpt weighted towards active compounds, which were near 19% of everything screened. Unless noted, the call rests on the fitted dose curve; in most records, active means well fitted curve in the direction sought with a large enough effect; inconclusive means small, poorly fitted or top-dose-only effect, or another doubt; inactive means no such curve, though single readings can be large; an effect the other way counts as inactive or inconclusive. On the % scale 0 is the no-effect control and ±100 the full control effect.

SMILES	Giardia kill	DT40 TDP1 no CPT	TDP1 block	IL1B secr inh	ELG1 DNA repair	DT40 TDP1 CPT
OCCN1CCN(c2ncnc3c2cnn3-c2cccc(Cl)c2)CC1	/	?	5%	/	/	?
Cn1c2c(c(=O)n(C)c1=O)C(C(F)(F)F)(C(F)(F)F)N=C(C1CCCCC1)N2	5	26µM*	5%	-11	?	18µM*
Cc1nc(SCc2nc3ccccc3[nH]2)c2oc3ccccc3c2n1	-14	?	3%	-28	18µM*	21µM*
CN(C)c1ccc(-c2cc[nH]c(=O)c2N)cc1	/	/	9%	/	/	/
CCC(C)c1ccccc1N1CC(C(=O)Nc2ccc(N3CCOCC3)cc2)CC1=O (centres undefined)	-4	-7%	2%[56.1 µM]	-9	4%	-13%
Cc1nc2cnc(N3CCN(C)CC3)nc2n(CCc2ccccc2)c1=O	/	?	/	/	/	-3%
COc1cccc(S(=O)(=O)Nc2ccc3c(c2)[C@@H]2C[C@@H](CC(=O)NCc4ccc(Cl)cc4)O[C@@H](CO)[C@@H]2O3)c1	/	16µM*	/	44	/	18µM*
O=C(/C=C/c1cccc([N+](=O)[O-])c1)NC(=S)Nc1ccc(CN2CCOCC2)cc1	-19	18µM*	5%	-94*	0%	16µM*
COc1cnc(-c2ccccn2)nc1Oc1ccccc1Cl	0	?	6%	2	?	?
CC1(C(=O)NS(=O)(=O)c2ccccc2Cl)CCN1C(=O)CC(c1ccccc1)c1ccccc1 (centres undefined)	/	7.3µM*	/	28	/	4.1µM*
O=[N+]([O-])c1ccc2c(c1)C(=NO)c1cc(F)ccc1-2	-3	12µM*	/	?	/	16µM*
NC(=O)Nc1ccc(C(=O)OCC(=O)N2CCCC2=O)cc1	-3	6%	-11%	-11	14%	1%
COc1ccc(N(C)S(=O)(=O)c2cccc(C(=O)Nc3ccc(N4CCOCC4)cc3)c2)cc1	-8	23µM*	6%	-13	?	18µM*
CN1CCc2c(sc3nc(SCC(=O)N4CCCCC4)n(-c4ccccc4)c(=O)c23)C1	29	-26%	5%	18	-23%	?
O=[N+]([O-])c1cccc(/C=N/n2cnnc2)c1O	-15	-15%	5%	22	5%	4%
COc1ccccc1C1CN(Cc2cccc3nccnc23)Cc2ccccc2O1 (centres undefined)	/	-6%	/	/	/	-11%[9.04 µM]
Cc1ccc(O/C=C2/Nn3c(nnc3-c3cc(-c4ccccc4)n[nH]3)S2)cc1	15	16µM*	2%	/	/	7.1µM*
c1ccc(-c2nnc(SCc3nc4ccccc4[nH]3)n2Cc2ccco2)cc1	5	-21%	8%	-3	21µM*	-18%
Cc1cc(Br)c(Oc2cc(NN3CCCCC3)c([N+](=O)[O-])cc2[N+](=O)[O-])c(Br)c1	-3	17%	/	0	/	-16%
COc1cccc(N2CCN(C(=O)c3oc4ccccc4c3NC(=O)Cc3ccc(OC)c(OC)c3)CC2)c1	-6	?	7%	-10	16µM*	16µM*
COc1ccc(-c2nc3c4ccccc4ccn3c2Cc2ccc(C)cc2)cc1OC	/	21µM*	/	-13	/	?
Cc1ccc(Nc2nc(OC(C(F)(F)F)C(F)(F)F)nc(N3CCOCC3)n2)cc1	-13	15µM*	-2%	-80*	?	?
COCCNC(=O)C(c1ccc(F)cc1)N(C(=O)CCC(=O)Nc1ccccn1)C1CCCCC1 (centres undefined)	-4	-13%	/	-6	0%	0%
Cc1cccc(CSc2nc3c(sc4ccccc43)c(=O)n2CCC(=O)NC(C)C)c1	/	12µM*	2%	/	/	4.6µM*
COc1cccc(/C=C/C(=O)OCC(=O)NCc2ccco2)c1	6	-14%	50µM*	0	4%	-6%
SMILES	Giardia kill	DT40 TDP1 no CPT	TDP1 block	IL1B secr inh	ELG1 DNA repair	DT40 TDP1 CPT
Cn1c(SCC(=O)N2CCCC2)nnc1-c1cnccn1	-9	-7%	-3%	-4	11%	-1%
O=S(=O)(NCC1CCCO1)c1ccc(-c2ccc(S(=O)(=O)NCC3CCCO3)cc2)cc1 (centres undefined)	6	1.8µM*	4%	-2	-8%	0.65µM*
NCCCN(Cc1ccc(Cl)c(Cl)c1)c1ccc(Br)cn1	0	5µM*	/	/	/	3.5µM*
CN1CCOc2cc(S(=O)(=O)N3CCN(c4nc(-c5cccs5)nc5ccccc45)CC3)ccc21	1	?	2%	/	/	5%
CNC(=O)c1c(NC(=O)c2cc(-c3cc(C)c(C)cc3O)n[nH]2)sc2c1CCCC2	4	?	/	17	-11%	?
Cc1ccc(CNC(=O)c2c(Nc3ccccc3C)sc(C(=O)c3ccc(F)cc3)c2N)cc1	/	15µM*	11%	/	/	?
OC[C@H]1NC[C@@H](O)[C@@H](O)[C@@H]1O	/	/	8%	/	/	/
COc1ccc(OC)c(C2N=C(N)Nc3nc4ccccc4n32)c1 (centres undefined)	/	7%	3%	/	/	-3%
Cc1ccc(Cl)cc1N1CCN(S(=O)(=O)c2ccc3c(c2)CCN3C(=O)C2CCC2)CC1	/	0%	2%	/	/	0%
Cc1ccc(-c2nnc(Nc3ccc4c(c3)OCO4)c3ccccc23)cc1S(=O)(=O)NCCO	14	16µM*	6%	-9	?	?
CCCOC(=O)c1ccc(Cn2nnc3sc4c(c3c2=O)CCC(C)C4)cc1 (centres undefined)	/	?	2%	/	/	?
CCOC(=O)C1(C)CCCN(C(=O)c2ccc(F)cc2Cl)C1 (centres undefined)	/	-29%	/	63	/	-30%
COc1ccc(C)cc1NC(=O)c1ccc2nc(Cc3ccccc3)oc2c1	/	?	4%	/	/	?
COc1ccc(N2CCN(CCNC(=O)Nc3ccc([N+](=O)[O-])cc3OC)CC2)cc1	-17	23µM*	/	-18	-11%	29µM*
O=C1CCSC2(C(=O)N(Cc3ccc(F)cc3)c3ccccc32)N1c1ccc(F)c(F)c1 (centres undefined)	/	10µM*	5%	/	/	7.3µM*
